About 30 (0.1%) of roughly 23,000 compounds showed an effect of 50% or more. Shown is part of a subset that was picked to be rich in strong results. Results with a measured potency or affinity are listed apart.

For orientation: Inhibition means the relative decrease from the control value, in per cent.

The test system of the assay is Pseudomonas aeruginosa. The following applies: Concentration 20 uM; ASSAY_TEST Inhibition of Bacterial Growth; detection method Absorption (OD600); MEDIA CAMHB; plate type 384well; NBS; CORNING #3640; time 18 hr.
As for `Cl.O=C(Nc1ccc(N2CCNCC2)nc1)c1oc(-c2ccccc2)nc1C(F)(F)F`, the Inhibition is given as -17.92%.
For `N=C(N)c1ccc(-c2cc(-c3ccccc3)on2)cc1` the value was 13.36%; for `CC(C)=CCC/C(C)=C\CNCCNC1C2CC3CC(C2)CC1C3` (centres undefined), 27.33%; for `O=C(c1ccc(F)cc1)N(CCNc1ccccc1)c1ccccc1`, 12.58%.

The values above are taken from ChEMBL document CHEMBL4513149, “CO-ADD screening of MMV (CH) - MMV compounds” (2021).
